# Assay results published in PubChem BioAssay (EPA / NIEHS).
# Records with an inconclusive call do not appear. Calls of active or inactive are those of the source. Rule for the calls, unless noted: active = hit-call score of the fitted dose curve at least 0.9, where 1 is the maximum; inactive = score below 0.9.
# Assays:
# [1] = CCTE_Mundy_HCI_Cortical_Synap_Neur_Matur_NeuriteCount: CCTE's Synaptogenesis and Neurite Maturation Assay in rat cortical cells for Neurite Count, Mundy Lab (AID 2284222);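 note: exposure from day 7 to day 12 in vitro with readout at day 12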
# Summary of the method: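 Rat cortical neurons, 96-well; AraC DIV 5; chemical + media change DIV 7; end DIV 12. Fix PFA/Hoechst, anti-MAP2 + anti-synaptophysin IF. HCI neurite count vs DMSO baseline.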
# [2] = CCTE_Mundy_HCI_Cortical_Synap_Neur_Matur_CellBodySpotCount: CCTE's Synaptogenesis and Neurite Maturation Assay in rat cortical cells for Cell Body Spot Count, Mundy Lab (AID 2284223)
# Summary of the method: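 Rat cortical neurons; AraC @ DIV 5; dose + media change DIV 7; fix DIV 12; anti-MAP2/anti-synaptophysin IF, Hoechst; HCI count of soma synaptophysin puncta/neuron; DMSO = negative control.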
# [3] = TAMU_HCS_1.5hr_SingleDonor1434_Cytotoxicity: Cytotoxicity Assessment using High-content Screening (HCS) Fluorescent Imaging for the Texas A&M University (TAMU) 1.5-hr Human Induced Pluripotent Stem Cell (iPSC)-derived Cardiotoxicity Assay (AID 2284234; active = hit-call score of the fitted dose curve at least 0.9, where 1 is the maximum)
# Summary of the method: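 Nuclear counts from Hoechst 33342 imaging define cytotoxicity here, with EC10 (10% cell-count loss relative to DMSO) as point of departure. iPSC cardiomyocytes received 0.2-100 uM test chemical in 0.5% DMSO for 1.5 h at 37 C.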
# [4] = TAMU_PeakParms_SingleDonor1434_QT: Texas A&M University (TAMU) 1.5-hr Human Induced Pluripotent Stem Cell (iPSC)-derived Cardiomyocytes Calcium (Ca+2) Flux Assay for Cardiotoxicity: QT (decay-rise ratio) (AID 2284235; active = hit-call score of the fitted dose curve at least 0.9, where 1 is the maximum)
# Summary of the method: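 Decay/rise ratio of calcium-flux fluorescence scored after 90 min exposure (37C) of donor 1434 iPSC cardiomyocytes to 0.2–100 uM (0.5% DMSO). Beat-cessation and severe-notch points removed; POD is EC05, a 5% rise over DMSO.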
# [5] = CCTE_Mundy_HCI_Cortical_NOG_BPCount: CCTE's Neurite Outgrowth Assay in rat cortical cells for Branch Point Count, Mundy Lab (AID 2284237)
# Summary of the method: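 Measured 50.33 h after dosing, this morphology endpoint uses rat primary cortical cultures labelled for betaIII-tubulin. Branch points are quantified by high-content imaging, with DMSO as negative control and baseline.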
# [6] = CCTE_Mundy_HCI_hNP1_Casp3_7: CCTE's Caspase-Glo 3/7 Assay in human neuroprogenitor cells for Apoptosis, Mundy Lab (AID 2284240)
# Summary of the method: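 Luminescent caspase-3/7 readout, 26.5 h post-dose, in human neural progenitor cells from WA09 embryonic stem cells. Cells grew 40–44 h at 37 °C, 5% CO2 before chemical addition. Activity analysed as signal increase over DMSO baseline.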
# [7] = CCTE_Mundy_HCI_hNP1_CellTiter: CCTE's Cell Titer-Glo 2 Assay in human neuroprogenitor cells for Viability, Mundy Lab (AID 2284241; active = hit-call score of the fitted dose curve at least 0.9, where 1 is the maximum)
# Summary of the method: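 Viability read as luminescent ATP content (CellTiter-Glo, 30 min room temperature) twenty-four hours after dosing, relative to DMSO. Cells: WA09-derived hNP1 neuroprogenitors on poly-L-ornithine/laminin, plated 40 to 44 hours before chemical.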
# [8] = IUF_NPC2c_oligodendrocyte_migration_120hr: Leibniz Research Institute for Environmental Medicine (IUF) 120-hour Neural Progenitor Cell Migration Assay for Oligodendrocyte Migration (NPC2c) (AID 2284297)
# Summary of the method: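 Read-out is the mean distance of O4-positive oligodendrocytes from the sphere core edge at 120 h, normalized to radial glia migration and fitted in the gain direction against DMSO. Spheres of primary human neural progenitors differentiated on laminin under continuous compound exposure.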
# [9] = IUF_NPC2a_radial_glia_migration_120hr: Leibniz Research Institute for Environmental Medicine (IUF) 120-hour Neural Progenitor Cell Migration Assay for Radial Glia Migration (NPC2a) (AID 2284298)
# Summary of the method: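 Readout: distance in um from sphere core edge to migration-area edge, derived from Hoechst nuclei density with a threshold-defined polynomial boundary. Spheres: hNPC, GW 16-19, 0.3 mm, on PDL/laminin; exposure 5 days; DMSO is baseline.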
# [10] = IUF_NPC2a_radial_glia_migration_72hr: Leibniz Research Institute for Environmental Medicine (IUF) 72-hour Neural Progenitor Cell Migration Assay for Radial Glia Migration (NPC2a) (AID 2284299)
# Summary of the method: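 Single 0.3 mm neurospheres were plated per well in N2 differentiation medium and exposed from the start of differentiation. After 72 hours, brightfield images were taken and radial glia migration from the sphere core edge was measured manually in four directions, averaged per well.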
# [11] = IUF_NPC2b_neuronal_migration_120hr: Leibniz Research Institute for Environmental Medicine (IUF) 120-hour Neural Progenitor Cell Migration Assay for Neuron Migration (NPC2b) (AID 2284300)
# Summary of the method: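 Read-out is mean distance from sphere edge to each TUBB3-positive neuron at 120 h, expressed relative to radial glia migration distance and to DMSO baseline. Single 0.3 mm human NPC spheres differentiated on laminin under continuous compound exposure.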
# [12] = IUF_NPC3_neuronal_differentiation_120hr: Leibniz Research Institute for Environmental Medicine (IUF) 120-hour Neuronal Differentiation Assay (NPC3) (AID 2284301)
# Summary of the method: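 hNPC spheres, PDL/laminin, DMEM/F12 3:1 + 1% N2, 37C, 5% CO2; 7 concentrations + solvent control, 5 d exposure, half-change day 3. Fix 120 h; TUBB3/Hoechst ICC, CNN neuron calling; % neurons vs nuclei, DMSO-normalized.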
# [13] = IUF_NPC4_neurite_length_120hr: Leibniz Research Institute for Environmental Medicine (IUF) 120-hour Neuronal Morphology Assay for Neurite Length (NPC4) (AID 2284302)
# Summary of the method: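 hNPC spheres (0.3 mm, fetal brain GW 16-19) on PDL/laminin, DMEM:F12 3:1 + 1% N2, 37C 5% CO2; 7 concs + solvent control, day 0-5, half medium change d3; fix 120 h, TUBB3 ICC, mean neurite length um vs DMSO.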
# [14] = CCTE_Mundy_HCI_Cortical_Synap_Neur_Matur_NeuronCount: CCTE's Synaptogenesis and Neurite Maturation Assay in rat cortical cells for Neuron Count, Mundy Lab (AID 2284242; active = hit-call score of the fitted dose curve at least 0.9, where 1 is the maximum)
# Summary of the method: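 Cortical cells from rat are plated, treated with AraC at DIV 5, and exposed to test chemicals with a media change at DIV 7. At DIV 12 they are fixed and immunostained (MAP2, synaptophysin), and imaged neuron counts are compared against DMSO controls.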
# [15] = IUF_NPC5_oligodendrocyte_differentiation_120hr: Leibniz Research Institute for Environmental Medicine (IUF) 120-hour Oligodendrocyte Differentiation Assay (NPC5) (AID 2284304; active = hit-call score of the fitted dose curve at least 0.9, where 1 is the maximum;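 note: primary human fetal neural progenitor spheres plated to migrate and differentiate; share of O4-positive cells among Hoechst nuclei found by CNN image analysis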)
# Summary of the method: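 Oligodendrocyte differentiation was scored after 120 h as the O4-positive share of Hoechst-stained nuclei across the neurosphere migration area, using a trained convolutional neural network on high-content fluorescence images. Human fetal neural progenitor spheres were dosed from day 0, normalised to DMSO.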
# [16] = CCTE_Mundy_HCI_hN2_NOG_NeuriteCount: CCTE's Neurite Outgrowth Assay in human hN2 cells for Neurite Count, Mundy Lab (AID 2284219; active = hit-call score of the fitted dose curve at least 0.9, where 1 is the maximum)
# Summary of the method: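 In this morphology assay, hNP1-derived neurons received test chemical 2 h post-plating and were fixed two days later in warm paraformaldehyde/sucrose containing Hoechst 33342. Neurites, labelled by rabbit anti-βIII-tubulin (1:800) and Alexa Fluor-488 (1:500), were counted automatically.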
# [17] = CCTE_Mundy_HCI_hN2_NOG_NeuriteLength: CCTE's Neurite Outgrowth Assay in human hN2 cells for Neurite Length, Mundy Lab (AID 2284220; active = hit-call score of the fitted dose curve at least 0.9, where 1 is the maximum)
# Summary of the method: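 Read-out is neurite length from high-content imaging of βIII-tubulin/Alexa Fluor-488-labelled neurons, referenced to DMSO controls.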
# [18] = CCTE_Mundy_HCI_hN2_NOG_NeuronCount: CCTE's Neurite Outgrowth Assay in human hN2 cells for Neuron Count, Mundy Lab (AID 2284221; active = hit-call score of the fitted dose curve at least 0.9, where 1 is the maximum)
# Summary of the method: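 Read-out is the number of betaIII-tubulin-positive neurons imaged by automated high-content analysis, with DMSO as negative control.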
# [19] = CCTE_Mundy_HCI_hNP1_Pro_ResponderAvgInten: CCTE's Proliferation Assay in human neuroprogenitor cells, Mundy Lab (AID 2284224; active = hit-call score of the fitted dose curve at least 0.9, where 1 is the maximum;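 note: human neural progenitor cells hNP1 derived from WA09 embryonic stem cells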)
# Summary of the method: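 Proliferation read as average intensity of BrdU-positive cells, imaged at 26.25 h post-dosing: chemical exposure started after 40–44 h culture, BrdU during final 4 h, paraformaldehyde fixation. Positive-direction fit relative to DMSO.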
# [20] = CCTE_Mundy_HCI_Cortical_NOG_NeuronCount: CCTE's Neurite Outgrowth Assay in rat cortical cells for Neuron Count, Mundy Lab (AID 2284236; active = hit-call score of the fitted dose curve at least 0.9, where 1 is the maximum;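 note: neurons counted by imaging betaIII-tubulin and Hoechst stained cortical cells; cells exposed to compound for about 48 hours before fixation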)
# Summary of the method: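 Read-out: neuron number by high-content imaging of betaIII-tubulin (Alexa Fluor-488) and Hoechst-labelled rat primary cortical cells.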
compound,measurement,setting,value
CC(=O)Oc1ccccc1C(=O)O,outcome,[1],inactive
same,outcome,[2],inactive
same,outcome,[3],inactive
same,outcome,[4],inactive
same,outcome,[5],inactive
same,outcome,[6],inactive
same,outcome,[7],inactive
same,outcome,[8],inactive
same,outcome,[9],inactive
same,outcome,[10],inactive
same,outcome,[11],inactive
same,outcome,[12],inactive
same,outcome,[13],inactive
OC[C@@H](O)[C@@H](O)[C@H](O)[C@H](O)CO,outcome,[1],inactive
same,outcome,[2],inactive
same,outcome,[5],inactive
same,outcome,[6],inactive
same,outcome,[14],inactive
same,outcome,[8],inactive
same,outcome,[9],inactive
same,outcome,[10],inactive
same,outcome,[11],inactive
same,outcome,[12],inactive
same,outcome,[13],inactive
same,outcome,[15],inactive
O=c1[nH]cc(F)c(=O)[nH]1,outcome,[16],inactive
same,outcome,[17],inactive
same,AC50,[18],2.34 µM (active)
same,outcome,[2],inactive
same,AC50,[19],4.62 µM (active)
same,outcome,[3],inactive
same,outcome,[4],inactive
same,AC50,[6],23.8 µM (active)
same,outcome,[14],inactive
CCCc1cc(=O)[nH]c(=S)[nH]1,outcome,[16],inactive
same,outcome,[17],inactive
same,outcome,[18],inactive
same,outcome,[2],inactive
same,outcome,[3],inactive
same,outcome,[20],inactive
same,outcome,[6],inactive
same,outcome,[14],inactive
COC(=O)c1ccc(O)cc1,outcome,[3],inactive
same,outcome,[4],inactive
O=C(O)CCCCC(=O)O,outcome,[3],inactive
same,outcome,[4],inactive
CCOc1ccc2c(c1)C(C)=CC(C)(C)N2,AC50,[3],50 µM (active)
same,outcome,[4],inactive
C[Si]1(C)O[Si](C)(C)O[Si](C)(C)O[Si](C)(C)O1,outcome,[1],inactive
same,outcome,[2],inactive
same,outcome,[19],inactive
same,outcome,[5],inactive
same,outcome,[6],inactive
same,outcome,[8],inactive
same,outcome,[9],inactive
same,outcome,[10],inactive
same,outcome,[11],inactive
same,outcome,[12],inactive
same,outcome,[13],inactive
same,outcome,[15],inactive
